# Bioassay records: PubChem, several laboratories
# BJeLR viability – MLPCN primary cell-based screen for lethality selective to Ras in HRASV12 cells; 300,000 tested, 0.17% active; BJeLR (HRASV12) viability, CellTiter-Glo ATP luminescence, 48 h; inhibition, % (no concentration beside the values); in the data active = inhibition above about 50%
# RN4220 kill – growth inhibition of S. aureus RN4220, primary screen, OD600; 16 h; 330,000 tested, 0.33% active; inhibition, % (no concentration beside the values); in the data active = inhibition above about 85%;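 also: plate controls were untreated cells for no effect and reference antibiotic for full effect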
# ugtP null kill – growth inhibition of ugtP-null S. aureus, primary screen, RN4220 ugtP deletion, OD600; 16 h; growth inhibition, % (concentration not given with the values); 330,000 tested, 0.54% active; in the data active = growth inhibition above about 68%;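 also: plate controls were untreated wells for no effect and antibiotic for full effect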
# Starred values were filed as active, the others as inactive; . = not tested or not shown. Shown are actives, neighbours in structure and some others; about 0.65% of the full set was active somewhere.
SMILES,BJeLR viability,RN4220 kill,ugtP null kill
COc1cccc(/C=N/Nc2ncnc(Cl)c2N)c1O,56*,.,.
Cc1ccc(S(=O)(=O)N2[C@@H](c3ccc(C(C)(C)C)cc3)C(C(=O)O)=CC[C@H]2c2ccc(Cl)c(Cl)c2)cc1,.,100*,95*
CCOc1cc(/C=N/O)cc(Br)c1OCc1ccc(Cl)cc1,-2,.,.
c1ccc(-c2nnc(-c3ccccn3)c(-c3ccccn3)n2)nc1,-3,1,2
Cc1ccc(NS(=O)(=O)c2ccc3c(c2)NC(=O)CCS3)c(Cl)c1,0,96*,90*
Cc1ccc(C[n+]2c(-c3ccc(C)cc3)cc(-c3ccc(C)cc3)cc2-c2ccc(C)cc2)cc1,60*,101*,101*
COc1ccc(Cl)cc1NC(=O)CN(C)C(=O)Cc1ccc(-c2ccccc2)cc1,.,2,-8
Oc1ccc(F)c2cccnc12,3,23,12
ClC(CCN1CCN(Cc2ccccc2)CC1)c1ccccc1 (stereo not given),-8,2,3
CC(=O)c1ccc(O)c(CC=C(C)C)c1,9,7,5
Cc1[nH]n(C2=NCCS2)c(=O)c1N=Nc1cccc(C(F)(F)F)c1,10,99*,99*
CC(C)=CCCC1=CCC(C=NNC(N)=O)C(C)C1 (stereo not given),.,1,93*
NC(=O)c1cn(C2OC(CO)C(O)C2O)c2ncnc(N)c12 (stereo not given),91*,3,-2
CO[C@@]1(NC(=O)CSCC#N)C(=O)N2C(C(=O)O)=C(CSc3nnnn3C)CSC21 (stereo not given in full),.,3,6
Cc1cc(C)cc(NC(=O)CC2NCCNC2=O)c1 (stereo not given),-2,1,7
COc1ccccc1C(=O)Nc1nc2ccccc2s1,46,.,.
CC[n+]1c(C=CN(C)c2ccccc2)oc2ccc(Cl)cc21,.,7,12
CC(=O)Nc1ccc(NC(=O)C(=O)NCC(c2ccco2)N2CCc3ccccc3C2)cc1 (stereo not given),-4,0,7
Cc1nc(-c2ccc(NC(=O)Cc3ccccc3)cc2)cs1,-6,4,9
CC1=NN(c2ccc(C(=O)O)cc2)C(=O)/C1=C/c1ccc(-c2ccccc2F)o1,-7,.,.
Cc1cccc(-c2cc(=O)c(C(=O)O)cn2-c2ccc(F)cc2F)c1,5,5,4
COc1ccc(-c2csc3ncnc(N4CCN(S(=O)(=O)c5ccc(C)cc5)CC4)c23)cc1,2,2,-12
CC(=O)c1ccc(NC(=O)C2C3CCC(C3)C2C(=O)O)cc1 (stereo not given),8,6,4
CN(C)c1ccc(/C=C/c2ccc3ccccc3[n+]2C)cc1,44,97*,95*
Clc1cccc(CSc2nnc(-c3c[nH]c4ccccc34)o2)c1,5,4,-7
SMILES,BJeLR viability,RN4220 kill,ugtP null kill
O=C(O)CCCN1C(=O)/C(=C\c2ccccc2OCc2ccccc2)SC1=S,-9,27,16
COC(=O)C1C(O)C(C)C(O)C(C)C=CC=C(C)C(=O)Nc2c(C)c(OC(C)=O)c3c(c2O)C(=O)C(C)=C2OCOC(=C23)C(C)=CC(C)(O)C(O)C(C)C1O (stereo not given),.,99*,100*
Cc1ccc2cccc(NS(=O)(=O)c3ccccc3)c2n1,69*,.,.
CN(C)c1ccc(/C=C/c2cccc[n+]2[O-])cc1,-3,.,.
O=C(c1ccccc1)c1c2c(cc3sc4ccccc4[n+]13)-c1cccc3cccc-2c13,.,100*,100*
NS(=O)(=O)c1ccc(CCNC(=O)C2CC(=O)N(Cc3ccccc3Cl)C2)cc1 (stereo not given),.,3,4
CC(C)CN1CCN(Cc2cccc3ncccc23)CC1CCO (stereo not given),0,2,3
CC(=O)Nc1nc(-c2ccc([N+](=O)[O-])cc2)cs1,1,3,7
Nc1c(C(=O)Nc2nc3ccccc3s2)sc2nc(-c3cccs3)ccc12,11,80,99*
COc1ccc(-c2c(C)oc3ccc(C)cc23)cc1,-1,6,84*
O=C1CCC(=O)N1OCCOc1ccccc1,0,6,2
O=C(c1ccc2c3n(nc2c1)-c1ccccc1CO3)N1CCOCC1,57*,.,.
Nc1nc(NCc2ccco2)nc(N2CCCCCC2)c1[N+](=O)[O-],12,95*,98*
CN(CC(O)COc1ccc2ccccc2c1)C1CCCCC1 (stereo not given),3,-1,8
CCN1/C(=C/c2ccc3cc(C)ccc3[n+]2CC)Sc2ccccc21,.,100*,100*
CC1C(=O)OC(c2ccc(Cl)cc2)C(C)(C)C1=O (stereo not given),-2,2,3
O=S(=O)(c1ccc(Cl)c(Cl)c1)c1snnc1-c1ccccc1,53*,24,46
NC(=O)[C@H]1CC2(CC(c3cccc(NC(=O)CC(c4ccccc4)c4ccccc4)c3)=NO2)CN1C(=O)C(c1ccccc1)c1ccccc1 (stereo not given in full),2,-19,-21
Cc1ccc(-c2nnc(C)c(N3CCCC3)n2)cc1,5,6,9
COc1ccc(-n2cnc3sccc3c2=O)cc1,-2,3,2
CC(=O)c1ccc(C(=O)Nc2nnc(-c3ccc(Cl)cc3)o2)cc1,2,98*,99*
Cc1ccc2c3c(cccc13)-c1ccccc1C2=O,1,2,47
CC(C)CC1NC(=O)N(CC(=O)NC2CCCCC2)C1=O (stereo not given),.,2,8
Cc1ccc(C=NNC(=O)C(C)Oc2cccc3ccccc23)o1 (stereo not given),.,5,4
COc1ccc(C(=O)NNC(=S)NC(=O)c2cc(-c3ccccc3)nc3ccccc23)cc1,3,84,22
SMILES,BJeLR viability,RN4220 kill,ugtP null kill
O=S(=O)(c1ccc(NC(=S)NCc2cccnc2)cc1)N1CCCCC1,62*,4,4
O=S(=O)(Nn1cnnc1)c1ccc2ccccc2c1,-3,6,11
CC(C)(CNC(=O)c1ccc(S(=O)(=O)Nc2ccccc2F)cc1)N1CCOCC1,3,.,.
FC(F)(F)c1cc(-c2cccs2)nc2cc(-c3cccs3)nn12,3,0,-18
CC(C)(C)c1nc(NC(=O)Nc2ccccc2)sc1Br,5,97*,92*
COc1c(N2CC3CCCNC3C2)c(F)cc2c(=O)c(C(=O)O)cn(C3CC3)c12 (stereo not given),.,101*,100*
O=c1c2ccccc2nc(/C=C/c2ccccc2F)n1-c1ccccc1O,-2,98*,99*
O=C(CN1C(=O)c2ccc([N+](=O)[O-])cc2C1=O)NCc1ccc(C(=O)O)cc1,7,-2,6
C=CCSc1ccsc1C(=O)O,-3,-1,-7
Cc1cc(CN(C)C)c(O)c(C2(C)CCCCC2)c1,9,7,8
O=C(NN=Cc1c[nH]c2ccccc12)c1ccc(Br)cc1,.,-2,4
Clc1ccc2ccc3cccnc3c2n1,2,3,3
Cc1sc(NC(=O)/C=C/c2ccco2)c(C(=O)OC(C)C)c1C,10,.,.
COc1cccc(C=NNc2ncnc3scc(-c4ccccc4)c23)c1O,.,11,46
Nc1ccc2c3c(cccc13)-c1ccccc1-2,.,71,85*
CN(C/C=C/C#CC(C)(C)C)Cc1cccc2ccccc12,-9,.,.
CCN(CC)S(=O)(=O)c1ccc(NC(=S)NC(=O)CC(C)C)cc1,0,-2,89*
